The supplement of paper PMC10037445
Whole data set: some 2,900 compounds, median “NF-kB SEAP reporter activity, fold change vs agonist alone” near 0.99, cut for the highest 2% near 2.6. This is one part of a sample in which the highest values are shown more often than they occur.

Legend:
RAW-Dual [1] = experiment: NF-kB SEAP reporter activity, fold change vs agonist alone; cytotoxicity flag (confluency mask): not cytotoxic; higher = enhanced NF-kB activity
Procedure, shortened: (§1)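 Cytotoxic wells were those whose IncuCyte confluency was below 70% of agonist controls in both mask sets. The cells were RAW-Dual macrophages at 50,000 cells/well in DMEM on 384-well plates, dosed with 50 nL of library stock by pin tool, stimulated with a PRR agonist 1 h later, and kept at 37 °C, 5% CO2 for 20 hours. IRF and NF-κB reporter activity, as fold change over agonist-alone wells, came from supernatant read by QuantiLuc luminescence and QuantiBlue absorbance, respectively.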

RAW-Dual [2] = experiment: NF-kB SEAP reporter activity, fold change vs agonist alone; higher = enhanced NF-kB activity; conditions: cytotoxicity flag (confluency mask): not cytotoxic
Procedure, shortened: as §1

[3] = agonist: ODN 1826 (TLR9) 0.5 ug/mL
[4] = agonist: Pam2CSK4 (TLR2/6) 0.1 ug/mL
[5] = agonist: Pam3CSK4 (TLR2/1) 0.1 ug/mL
[6] = library stock concentration (final ~1000-fold dilution): 10 mM, agonist: Imiquimod (TLR7) […]
[7] = library stock concentration (final ~1000-fold dilution): 10 mM, agonist: MPLA (TLR4) […]

## COc1ccc(S(=O)(=O)Nc2cccnc2Nc2ccc(O)cc2)cc1 (library stock concentration (final ~1000-fold dilution): 10 mM)
RAW-Dual [1]; agonist: LPS (TLR4) 0.1 ug/mL
  NF-kB SEAP reporter activity: 4.93
RAW-Dual [1]; [3]
  NF-kB SEAP reporter activity: 3.17
RAW-Dual [1]; [4]
  NF-kB SEAP reporter activity: 1.86
RAW-Dual [1]; [5]
  NF-kB SEAP reporter activity: 2.22

## CCC(C)n1cc(C)c2c(C(=O)NCc3c(C)cc(C)[nH]c3=O)cc(-c3ccc(N4CCNCC4)nc3)cc21 (stereo not given) (library stock concentration (final ~1000-fold dilution): 2 mM)
RAW-Dual [1]; agonist: LPS (TLR4) 0.1 ug/mL
  NF-kB SEAP reporter activity: 1.17
RAW-Dual [1]; [3]
  NF-kB SEAP reporter activity: 0.973
RAW-Dual [1]; [4]
  NF-kB SEAP reporter activity: 0.979
RAW-Dual [1]; [5]
  NF-kB SEAP reporter activity: 1.07

## CCC(C)n1cc(C)c2c(C(=O)NCc3c(C)cc(C)[nH]c3=O)cc(-c3ccc(N4CCNCC4)nc3)cc21 (stereo not given)
RAW-Dual [2]; library stock concentration (final ~1000-fold dilution): 2 mM, agonist: Imiquimod (TLR7) […]
  NF-kB SEAP reporter activity: 0.954
RAW-Dual [2]; library stock concentration (final ~1000-fold dilution): 2 mM, agonist: MPLA (TLR4) […]
  NF-kB SEAP reporter activity: 0.941

## COc1ccc(-c2cc(=O)c3c(O)c(OC)c(O)c(OC)c3o2)cc1
RAW-Dual [2]; [6]
  NF-kB SEAP reporter activity: 0.931
RAW-Dual [2]; [7]
  NF-kB SEAP reporter activity: 1.09

## COc1ccc(-c2cc(=O)c3c(O)c(OC)c(O)c(OC)c3o2)cc1 (library stock concentration (final ~1000-fold dilution): 10 mM)
RAW-Dual [1]; agonist: LPS (TLR4) 0.1 ug/mL
  NF-kB SEAP reporter activity: 1.27
RAW-Dual [1]; [3]
  NF-kB SEAP reporter activity: 0.993
RAW-Dual [1]; [4]
  NF-kB SEAP reporter activity: 1.14
RAW-Dual [1]; [5]
  NF-kB SEAP reporter activity: 1.05

## CC1(C(=O)O)CCC2(C)CCC3(C)C(=CC(=O)C4C5(C)CCC(OC6OC(C(=O)O)C(O)C(O)C6OC6OC(C(=O)O)C(O)C(O)C6O)C(C)(C)C5CCC43C)C2C1.N.N (stereo not given) (library stock concentration (final ~1000-fold dilution): 10 mM)
RAW-Dual [1]; agonist: LPS (TLR4) 0.1 ug/mL
  NF-kB SEAP reporter activity: 0.96
RAW-Dual [1]; [3]
  NF-kB SEAP reporter activity: 0.88
RAW-Dual [1]; [4]
  NF-kB SEAP reporter activity: 0.866
RAW-Dual [1]; [5]
  NF-kB SEAP reporter activity: 1.15

## CC1(C(=O)O)CCC2(C)CCC3(C)C(=CC(=O)C4C5(C)CCC(OC6OC(C(=O)O)C(O)C(O)C6OC6OC(C(=O)O)C(O)C(O)C6O)C(C)(C)C5CCC43C)C2C1.N.N (stereo not given)
RAW-Dual [2]; [6]
  NF-kB SEAP reporter activity: 0.926
RAW-Dual [2]; [7]
  NF-kB SEAP reporter activity: 1.03

## CC(C)n1nc(-c2cc3cc(O)ccc3[nH]2)c2c(N)ncnc21
RAW-Dual [2]; [6]
  NF-kB SEAP reporter activity: 0.933
RAW-Dual [2]; [7]
  NF-kB SEAP reporter activity: 0.941

## CC(C)n1nc(-c2ccc3oc(N)nc3c2)c2c(N)ncnc21
RAW-Dual [2]; [6]
  NF-kB SEAP reporter activity: 1.76
RAW-Dual [2]; [7]
  NF-kB SEAP reporter activity: 2.1

## CC(C)n1nc(-c2cc3cc(O)ccc3[nH]2)c2c(N)ncnc21 (library stock concentration (final ~1000-fold dilution): 10 mM)
RAW-Dual [1]; agonist: LPS (TLR4) 0.1 ug/mL
  NF-kB SEAP reporter activity: 3.13
RAW-Dual [1]; [3]
  NF-kB SEAP reporter activity: 0.998
RAW-Dual [1]; [4]
  NF-kB SEAP reporter activity: 1.01
RAW-Dual [1]; [5]
  NF-kB SEAP reporter activity: 0.904

## CC(C)n1nc(-c2ccc(NC(=O)Nc3cc(C(F)(F)F)ccc3F)cc2)c2c(N)ncnc21 (library stock concentration (final ~1000-fold dilution): 10 mM)
RAW-Dual [1]; agonist: LPS (TLR4) 0.1 ug/mL
  NF-kB SEAP reporter activity: 0.398
RAW-Dual [1]; [3]
  NF-kB SEAP reporter activity: 0.196
RAW-Dual [1]; [4]
  NF-kB SEAP reporter activity: 0.0706
RAW-Dual [1]; [5]
  NF-kB SEAP reporter activity: 0.216

## CC(C)n1nc(-c2ccc3oc(N)nc3c2)c2c(N)ncnc21 (library stock concentration (final ~1000-fold dilution): 10 mM)
RAW-Dual [1]; agonist: LPS (TLR4) 0.1 ug/mL
  NF-kB SEAP reporter activity: 2.03
RAW-Dual [1]; [3]
  NF-kB SEAP reporter activity: 1.69
RAW-Dual [1]; [4]
  NF-kB SEAP reporter activity: 0.647
RAW-Dual [1]; [5]
  NF-kB SEAP reporter activity: 0.973

## CC(C)n1nc(-c2ccc(NC(=O)Nc3cc(C(F)(F)F)ccc3F)cc2)c2c(N)ncnc21
RAW-Dual [2]; [6]
  NF-kB SEAP reporter activity: 0.149
RAW-Dual [2]; [7]
  NF-kB SEAP reporter activity: 0.261
